HT1080 IDH1KD tx – qHTS for induction of synthetic lethality in tumor cells producing 2HG: qHTS for the HT-1080-IDH1KD cell line | AID 686971, 2013 | 360,000 compounds, 2% hits | HT-1080 IDH1 knockdown viability, ATP luminescence, 48 h | Potency, µM (highest dose often 46.1 µM), actives largely listed as cytotoxic
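Knockdown cells (IDH1KD HT-1080) received compounds 2 h after plating at 750 cells/well and were kept 48 h at 37 °C in 5% FBS RPMI. A CellTiter-Glo luminescence read gave % activity for curve fitting.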
TDP1 cell noCPT – qHTS for Inhibitors of human tyrosyl-DNA phosphodiesterase 1 (TDP1): qHTS in cells in absence of CPT | Potency, µM (top dose mostly 46.2 µM), usual class: inhibitors | 420,000 compounds, 15% hits | DT40 Tdp1-/- hTDP1 cells, no CPT, ATP luminescence, 48 h | AID 686978, 2013; further: nearly all actives have a fitted effect of over 55% in size
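Luminescent ATP content (CellTiter-Glo) served as the growth readout. Knockout chicken DT40 cells expressing human TDP1 were exposed to compounds without camptothecin for a minimum 48 hr at 37 °C.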
TDP1 cell CPT – qHTS for Inhibitors of human tyrosyl-DNA phosphodiesterase 1 (TDP1): qHTS in cells in presence of CPT; 420,000 compounds, 12% hits; AID 686979, 2013; Potency, µM (doses to about 46.2 µM), usual class: inhibitors; chicken DT40 Tdp1-/-;hTDP1 cells + 20 nM CPT, ATP luminescence, 48 h; further: nearly all actives have a fitted effect of over 55% in size
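Chicken DT40 Tdp1-/- cells complemented with human TDP1, 400 cells/well, exposed to compounds plus 20 nM camptothecin for at least 48 h at 37 C; viability read as ATP content by CellTiter-Glo luminescence.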
ELG1 repair inh – qHTS screen for small molecules that inhibit ELG1-dependent DNA repair in human embryonic kidney (HEK293T) cells expressing luciferase-tagged ELG1; HEK293T ELG1-luciferase reporter, luminescence, 16 h; DNA damage induced by 5-fluorouridine; Potency, µM (doses to about 46.1 µM), actives largely listed as inhibitors; 330,000 compounds, 2.3% hits; further: nearly all actives have a fitted effect of over 55% in size
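Overnight (16 hr) co-exposure of 2,000 cells/well to 5-fluorouridine and compound at 37 °C preceded detection. Luciferase was quantified via ONE-Glo luminescence; loss of signal denotes inhibition.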
HT1080-NT tox – qHTS for induction of synthetic lethality in tumor cells producing 2HG: qHTS for the HT-1080-NT fibrosarcoma cell line; Potency, µM (titrated, usually from 46.1 µM), actives largely listed as cytotoxic; AID 686970, 2013; HT-1080-NT fibrosarcoma viability, CellTiter-Glo ATP luminescence, 48 h; 360,000 compounds, 1.6% hits;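 further: NT is the 2HG producing partner of a matched IDH1 knockdown line; nearly all actives have a fitted effect of over 55% in size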
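HT-1080-NT fibrosarcoma cells (2HG-overproducing), 750 cells/well in RPMI with 5% FBS, dosed after 2 h and incubated 48 h at 37C. CellTiter-Glo luminescence normalized to DMSO and no-cell wells; concentration-response curves fitted and classed.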
IL-1B inflam inh – qHTS for Inhibitors of Inflammasome Signaling: IL-1-beta AlphaLISA Primary Screen; 360,000 compounds, 4.7% hits; activity change, % at 57.5 µM; THP-1 LPS/ATP IL-1B secretion, AlphaLISA, 16 h; active compounds read low; AID 743279, 2014; in the data active means activity change below about -50%; inconclusive means mostly about -30% to -49%
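Secreted IL-1B measured by AlphaLISA bead assay after 16 h compound exposure of THP-1 cells; compounds (final up to 57.5 uM) added 1 h before LPS (250 ng/mL) and ATP (1.25 mM) stimulation; lower signal means less secretion.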
Hits are given with their value; . = inactive; ? = inconclusive; / = not tested or not shown; ! = not active in a repeat; [ ] = remark or other dose. Compounds with a hit are over-represented: about 19% of the library has one in this group of screens. Unless noted, the call rests on the fitted dose curve; in most records, active means well fitted curve in the direction sought with a large enough effect; inconclusive means small, poorly fitted or top-dose-only effect, or another doubt; inactive means no such curve, though single readings can be large; an effect the other way counts as inactive or inconclusive.

SMILES | HT1080 IDH1KD tx | TDP1 cell noCPT | TDP1 cell CPT | ELG1 repair inh | HT1080-NT tox | IL-1B inflam inh
CCOC(=O)c1cnc(-n2nc(C)cc2C)nc1NC1CCCCC1 | . | 5.17µM | 4.61µM | . | ? | -100.3
COc1ccc(-c2nc3cc(C(C)C)ccc3o2)cc1NC(=O)c1ccc(C)c(Cl)c1 | / | 18µM | 21µM | / | / | /
Cc1cc2c(=O)n(C)c(SCC(=O)Nc3ccccc3)nc2s1 | . | ? | . | ? | . | .
COc1ccccc1NC(=S)N1CCN(c2nc(-c3ccccc3)cs2)CC1 | . | 16µM | 18µM | . | . | .
COc1ccc(Cn2c(CCC(=O)Nc3ccc(C)c(C)c3)nc3cccnc32)cc1 | . | 21µM | 13µM! | ? | . | ?
COCOc1ccc(-c2ncc(OC)nc2NC(=O)c2ccsc2)cc1 | . | . | . | / | . | .
CCOc1ccc(C2c3c(oc4ccc(C)cc4c3=O)C(=O)N2Cc2ccc3c(c2)OCO3)cc1OC (stereo not given) | / | . | . | / | / | /
Cc1nc2ccccc2c(=O)n1/N=C/c1ccc([N+](=O)[O-])o1 | / | / | / | . | / | /
O=C(Oc1ccc([N+](=O)[O-])cc1)c1cccnc1 | . | . | . | . | . | .
O=C(NC(=S)N1CCc2ccccc21)c1ccccc1 | . | 18.4µM | 20.6µM | ? | . | .
O=C(Cn1cnc2onc(-c3ccc(F)cc3)c2c1=O)Nc1ccc(F)c(Cl)c1 | / | ? | 9.2µM | / | / | /
Cc1ccc(-c2cnc(C3CC3)o2)cc1S(=O)(=O)Nc1ccccc1 | ? | 4.6µM | 4.6µM | . | . | .
O=C(CNC(=O)c1ccc(Br)o1)NNC(=O)c1ccccc1F | . | . | . | . | . | .
COCC(=O)Nc1cc(C(=O)N2CCCCC2c2nccn2C)cc2nc(-c3ccccc3)n(C)c12 (stereo not given) | / | . | .[9.04 µM] | / | / | /
CCN(CC)CCCNc1ccc(-c2nnc(-c3ccc(OCC(C)C)cc3)o2)cn1 | ? | 2.9µM | 2.9µM | . | . | -51
CCOc1cccc2sc(=NC(=O)c3ccc(S(=O)(=O)N4CCOCC4)cc3)n(C)c12 | . | 20.6µM! | 14.6µM! | . | . | .
Cc1cc(NC(=O)CCSc2ccccc2)ccc1Br | . | . | . | ? | . | -67
Cc1cccnc1NC(=O)c1ccc([N+](=O)[O-])o1 | . | ? | ? | . | . | ?
CCN(CC)C(c1ccc(F)cc1)c1nnnn1C1CCCCC1 (stereo not given) | . | . | . | . | . | .
COc1ccc(CN(C)C(=O)C2CC(=O)N(c3ccc4c(c3)OCCO4)C2)c(OC)c1 (stereo not given) | . | 16µM | 21µM | ? | . | .
CCCCC/C(C=O)=C\c1ccccc1 | / | . | . | / | / | /
COCc1cn(-c2nc3ccccc3s2)nn1 | . | . | . | / | . | .
CCn1nc(NC(=O)c2ccncc2)c2cc3cc(C)ccc3nc21 | . | 23µM | ? | ? | . | ?
CC1CN(Cc2c(O)ccc3c(=O)c(-c4ccccc4)coc23)CC(C)O1 (stereo not given) | . | . | . | ? | . | .
COc1ccc(OC)c(S(=O)(=O)Nc2ccc(O)c3ccccc23)c1 | ? | 3.3µM | 2.1µM | 10µM | 23µM | .
SMILES | HT1080 IDH1KD tx | TDP1 cell noCPT | TDP1 cell CPT | ELG1 repair inh | HT1080-NT tox | IL-1B inflam inh
CCC(=O)NC(=S)Nc1ccc(Cl)cn1 | . | . | . | . | . | .
COc1ccc(N2C(=O)c3ccccc3NC(=O)C2C(=O)NCc2ccco2)cc1 (stereo not given) | . | . | ? | / | . | .
CC(NC(=O)C12CC3CC(CC(C3)C1)C2)C(=O)N/N=C/C1=C(N2CCOCC2)C(=C\c2ccccc2)/CC1 (stereo not given) | ? | 21µM | ? | . | . | .
N#Cc1cccc(N=c2ssnc2Cl)c1 | . | 6.51µM | 3.26µM | ? | . | .
Cc1ccccc1S(=O)(=O)Cc1ccc(C(=O)NCCc2ccccc2)o1 | . | ? | . | ? | . | .
Oc1[nH]c2ccc(Br)cc2c1N=Nc1ccc(C(F)(F)F)cn1 | . | ? | ? | . | . | -57.1
Cc1ccccc1OCC(=O)Nc1ccc(OCc2cc(=O)n3ccccc3n2)cc1 | / | . | . | / | / | /
N#CC(c1nc2ccccc2nc1N1CCOCC1)S(=O)(=O)c1ccccc1 (stereo not given) | . | 29.1µM | . | ? | . | /
Cc1ccc(-n2nc(C)c(C(=O)NCCCN3CCN(c4ccccc4F)CC3)c2-n2cccc2)cc1 | / | 3.7µM | 3.3µM | / | / | /
COc1ccc(/C=C2\C(=O)c3ccccc3OC2c2ccccc2)cc1 (stereo not given) | ? | ? | ? | 23µM | ? | .
Cc1oc2c(O)c(O)ccc2c(=O)c1-c1ccccc1 | . | ? | . | . | . | .
CCCc1nc(SCC(=O)Nc2nnc(CC)s2)c2c(=O)n(C)c(=O)n(C)c2n1 | . | 3.26µM | 6.51µM | ? | . | .
CCCCCCCCCCCCCCC[C@@H](O)[C@H](CO)NC(=O)CCCCCCC | / | .[4.12 µM] | ? | / | / | /
CS(=O)(=O)c1ccc(-c2csc(C(O)c3cccc(Cl)c3)n2)cc1 (stereo not given) | . | ? | ? | / | . | .
CCOc1cc(/C=C2\SC(=NC)N(C)C2=O)cc(Cl)c1OC(C)=O | . | ? | ? | . | . | .
FC(F)(F)c1ccc(Nc2nnnc3ccccc23)cc1 | . | 3.7µM | ? | . | . | .
COc1ccc(-c2ccnc(-c3ccc(O)cc3)n2)cc1 | 1.5µM | 1.8µM | 1.6µM | ? | 4.1µM | .
CC(=O)Nc1ccc(NC(=O)CN2CCN(c3cccc(C(F)(F)F)c3)CC2)cc1 | . | ? | ? | . | . | .
O=C(Nc1nc2ccccc2s1)C1CCN(C(=O)c2ccco2)CC1 | . | 15µM | ? | . | ? | ?
CCN(CC)C(=O)CSc1nc2sc3c(c2c(=O)n1CCOC)CCC3 | . | . | . | ? | . | .
Cc1csc2nc(CNS(=O)(=O)c3ccc4c(c3)OCCO4)cn12 | . | ? | ? | . | . | .
COc1ccc(/C=C/C(=O)c2ccc[nH]2)cc1OC | . | ? | . | ? | . | -63
